The sample as a whole holds a higher share of hits than the screen did.
TDP1 cell CPT – growth inhibition of DT40 Tdp1-/-;hTDP1 cells with camptothecin (screen for TDP1 inhibitors). Potency, µM (titrated, usually from 46.2 µM), inactives show at the highest dose activity change, negative = growth inhibition, usual class: inhibitors. AID 686979. chicken DT40 Tdp1-/-;hTDP1 cells + 20 nM CPT, ATP luminescence, 48 h. 420,000 tested, 12% active; further: potency means the concentration at half of the fitted maximal effect; nearly all actives have a fitted effect of over 55% in size
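Cell growth measured by CellTiter-Glo luminescence after a minimum 48 h, 37 C compound exposure with 20 nM CPT in Tdp1-knockout DT40 cells stably expressing hTDP1, seeded 400/well; qHTS titration format.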
IL-1B inflam inh – inflammasome signaling inhibition, IL-1 beta readout; activity change, % at 57.5 µM; THP-1 LPS/ATP IL-1B secretion, AlphaLISA, 16 h; active compounds read low; AID 743279; 360,000 tested, 4.7% active; in the data active means activity change below about -50%; inconclusive means mostly about -30% to -49%
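Secreted IL-1B measured by AlphaLISA bead assay after 16 h compound exposure of THP-1 cells; compounds (final up to 57.5 uM) added 1 h before LPS (250 ng/mL) and ATP (1.25 mM) stimulation; lower signal means less secretion.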
ALOX12 inh – blocks human arachidonate 12S-lipoxygenase | 580,000 tested, 1.1% active | P18054 | purified 12hLO, xylenol orange hydroperoxide absorbance | Potency, µM (top dose mostly 108 µM), for inactives: top-dose activity change, negative = inhibition, hits mostly inhibitors; further: potency means the concentration at half of the fitted maximal effect
Target sequence (P18054 whole entry, looked up): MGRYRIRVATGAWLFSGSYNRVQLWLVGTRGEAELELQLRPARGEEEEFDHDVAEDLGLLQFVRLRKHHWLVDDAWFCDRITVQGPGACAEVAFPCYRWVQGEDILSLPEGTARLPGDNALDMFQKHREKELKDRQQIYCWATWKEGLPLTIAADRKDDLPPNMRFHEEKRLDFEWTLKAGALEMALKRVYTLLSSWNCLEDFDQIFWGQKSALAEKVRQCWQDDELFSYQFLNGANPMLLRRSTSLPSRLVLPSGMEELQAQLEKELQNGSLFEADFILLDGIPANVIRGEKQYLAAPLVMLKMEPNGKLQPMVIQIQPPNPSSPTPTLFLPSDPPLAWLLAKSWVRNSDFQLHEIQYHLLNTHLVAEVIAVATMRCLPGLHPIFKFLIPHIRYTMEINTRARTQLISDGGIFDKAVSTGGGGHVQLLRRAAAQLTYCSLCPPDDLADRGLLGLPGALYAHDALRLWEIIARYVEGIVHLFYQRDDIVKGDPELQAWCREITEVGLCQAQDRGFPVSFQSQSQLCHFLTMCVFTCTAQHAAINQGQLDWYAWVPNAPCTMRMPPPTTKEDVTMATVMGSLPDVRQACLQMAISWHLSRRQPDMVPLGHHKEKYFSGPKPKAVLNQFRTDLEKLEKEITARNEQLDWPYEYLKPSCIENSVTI
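Purified human 12hLO (150 nM final) in 25 mM Hepes, 0.01% Triton X-100, pH 7.0 was preincubated 15 min at room temperature with compound. Then 40 uM arachidonic acid was added, 30 min. Hydroperoxide was read by Fe-XO absorbance ratio 573/405 nm.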
HT1080 IDH1KD tx – kills HT-1080 cells with IDH1 knockdown | Potency, µM (doses to about 46.1 µM), for inactives: at the top dose activity, negative = toxicity, usual class: cytotoxic | AID 686971 | 360,000 tested, 2% active | HT-1080 IDH1 knockdown viability, ATP luminescence, 48 h;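 further: potency means the concentration at half of the fitted maximal effect; 0% = DMSO wells and -100% = cell-free medium wells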
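Assay cells: HT-1080 with IDH1 knockdown, 750 per well, RPMI/5% FBS. Exposure: 48 h at 37 °C following 2 h pre-incubation. Read: CellTiter-Glo luminescence; fitted concentration-response, curve class assigned.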
TDP1 cell noCPT – qHTS for Inhibitors of human tyrosyl-DNA phosphodiesterase 1 (TDP1): qHTS in cells in absence of CPT | Potency, µM (series often up to 46.2 µM), for inactives: top-dose activity change, negative = growth inhibition, usual class: inhibitors | DT40 Tdp1-/- hTDP1 cells, no CPT, ATP luminescence, 48 h | 420,000 tested, 15% active; further: potency means the concentration at half of the fitted maximal effect; nearly all actives have a fitted effect of over 55% in size
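Chicken DT40 Tdp1-/- cells complemented with human TDP1, screened without camptothecin (DMSO vehicle only), 400 cells/well. Compounds pin-transferred, cells incubated at 37 °C for at least 48 hr. Growth read as ATP-dependent luminescence (CellTiter-Glo, 30 min at RT).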
HT1080NT lethal – kills 2HG-producing HT-1080-NT fibrosarcoma cells; HT-1080-NT fibrosarcoma viability, CellTiter-Glo ATP luminescence, 48 h; Potency, µM (doses to about 46.1 µM), inactives show at the highest dose activity, negative = less viability, usual class: cytotoxic; 360,000 tested, 1.6% active;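 further: NT is the 2HG producing partner of a matched IDH1 knockdown line; potency means the concentration at half of the fitted maximal effect; 0% = DMSO-treated cells and -100% = media-only wells without cells; nearly all actives have a fitted effect of over 55% in size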
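A 48-hour cytotoxicity screen used HT-1080-NT cells plated 2 hours before compound delivery. ATP-based CellTiter-Glo luminescence measured viability, normalized to DMSO and no-cell controls.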
Starred values were filed as active, the others as inactive; ? = inconclusive; / = no result shown; ! = a repeat was not active; [ ] = remark or other dose. Unless noted, the call rests on the fitted dose curve; in most records, active means well fitted curve in the direction sought with a large enough effect; inconclusive means small, poorly fitted or top-dose-only effect, or another doubt; inactive means no such curve, though single readings can be large; an effect the other way counts as inactive or inconclusive. Unless noted, on the % scale 0 is the no-effect control and ±100 the full control effect.

SMILES	TDP1 cell CPT	IL-1B inflam inh	ALOX12 inh	HT1080 IDH1KD tx	TDP1 cell noCPT	HT1080NT lethal
NC(=O)c1ccc(N)nc1	5.8µM*	7.7	27.6%	4.61µM*	4.11µM*	2.59µM*
Cc1cccc(CN2C(=O)CN=C(c3ccccc3Cl)c3cc(Cl)ccc32)c1	23.1µM*	/	?	/	23.1µM*	/
O=C1NC(=O)N(c2cccc(Br)c2)C(=O)/C1=C/c1ccsc1	?	-23.8	44.7µM*	23.1µM*	?	?
COc1cccc(C(=O)CCN[C@@H](C)[C@H](O)c2ccccc2)c1	13.3µM*	/	/	/	23.7µM*	/
COc1ccc(-c2csc(Nc3ccc(S(N)(=O)=O)cc3)n2)cc1	?	?	-11.4%	17.8µM*	?	?
O=C1C=C(N2CC2)c2ccccc2C1=O	?	62.9	?	?	?	23.1µM*
Cc1ccc2c(n1)N(C)[C@H](CO)CCN(C1COC1)C2	/	/	9.0%[176 µM]	/	/	/
CC(=O)C(C#N)c1ccccc1 (configuration not stated)	/	/	-8.8%	/	/	/
COC(=O)C1=C(c2ccc(OC(F)(F)F)cc2)C[C@@H]2CC[C@H]1N2C(=O)N1CCCC1	1.84µM*	-1.3	-11.4%	-8.2%	1.84µM*	?
CCN1CCN(C(=O)Cc2ccc(Nc3ncc(F)c(Nc4ccc(C(=O)Nc5ccccc5Cl)cc4)n3)cc2)CC1	/	/	3.85µM*	/	/	/
CN1C(=S)CN=C(c2ccccc2)c2cc(Cl)ccc21	?	/	/	/	15µM*	/
CCCCn1c(NC(=O)c2ccc(Br)o2)c(C(=O)OCC)c2nc3ccccc3nc21	?	-7.2	-9.7%	-29.7%	20.6µM*	?
COC(=O)NC(=S)Nc1ccccc1NC(=S)NC(=O)OC	20.6µM*!	18.5	27.9%	/	?	/
COc1ccc(-c2cn(C[C@H]3CC4CCN3C[C@@H]4C(=O)NC3CCCCC3)nn2)cc1 (some centres not stated)	/	/	-7.4%[176 µM]	/	/	/
C[C@]12CC[C@H](O)C[C@@H]1CC[C@H]1[C@H]3CCC(=O)[C@@]3(C)CC[C@@H]12	?	-24.7	-15.1%	-1.0%	18.4µM*	-0.8%
COc1ccc2c(c1)C1(CCN(C(=O)Nc3ccc4c(c3)OCCO4)C1)C(=O)N2C (configuration not stated)	/	/	1.4%	/	/	/
O=C(OC1Cc2c(O)cc(O)cc2OC1c1cc(O)c(O)c(O)c1)c1cc(O)c(O)c(O)c1 (configuration not stated)	-11.4%	/	/	/	?	/
CCOC(=O)c1ccc(N2C(=O)c3n[nH]c(-c4cccs4)c3C2c2ccc(OC)cc2OC)cc1 (configuration not stated)	23.1µM*	/	-19.2%	/	20.6µM*	/
CCN(CC)C(=O)c1ccc(N2C(=O)CCS2(=O)=O)cc1Cl	/	/	-5.8%	/	/	/
CC1=Nc2ccccc2/C1=C/c1c(O)n(C)c(=O)[nH]c1=O	?	-102.9*	?	2.7%	?	-3.6%
COc1cc2c(cc1OCc1ccccc1)N(C(=O)CC(C)C)CC21CCN(C)CC1	/	/	22.4%[176 µM]	/	/	/
Cn1ccc2ccc(C(=O)N3CCC(C#N)(c4ccccc4)CC3)cc21	/	/	-8.6%	/	/	/
C=C[C@H]1CN2CC[C@H]1C[C@@H]2CNC(=O)CCCC(=O)O	/	/	22.6%[176 µM]	/	/	/
Cc1ccc(N=Cc2c(O)n(-c3ccc(C)cc3)c(=O)[nH]c2=O)cc1	1.4%	9.0	13.2%	-6.9%	-18.7%	-1.3%
CCN(CC)C(=O)Oc1nnc(SC(C)C)n1-c1ccc(Cl)c(Cl)c1	?	-20.5	3.9%	-14.0%	23.1µM*	-3.0%
Cc1ccc([C@H]2C[C@@H](O)[C@@H](O)[C@@H]2NCC(C)C)cc1	/	/	19.6%[176 µM]	/	/	/
COc1ccc(S(=O)(=O)NC[C@H]2C[C@@H]3CCN2C[C@@H]3CN(C)c2ccccc2)cc1	/	/	-7.6%[176 µM]	/	/	/
COc1ccc(C(=O)Nc2ccc(S(=O)(=O)N(Cc3ccccc3)c3ccccc3)cc2)cc1	13µM*	/	-25.1%	/	5.17µM*	/

From PubChem BioAssay
